From PubChem BioAssay AID1159580 (chemical genetic matrix, 2015)
“And” between values parts separate entries of the source, which are not always exact repeats. Identical values can stand only once. Screen size: about 5,500 compounds; about 2,000 (36%) were called active. About 18% were inconclusive and are not listed. No stated cut-off is given here; in the data, active means normalized growth mostly below about 0.91 (no sharp cut-off); inconclusive means no clear call, values can overlap the other calls; inactive means mostly above about 0.92. The list shows a part of the results. Some structures have more than one record in an assay (separate samples or runs), and their calls can disagree.

Assay: chemical genetic growth profiling, strain panel (AID 1159580);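 further: tested at 20 µM; growth read once vehicle control cultures reached saturation at 30 °C; 1 = growth at the plate median or of vehicle wells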
Conditions: S. cerevisiae deletion strains, growth OD

## O=c1cc(-c2ccccc2)oc2cc(O)cc(O)c12
Locus YAL013W, strain DEP1, stronger effect = lower value
  normalized growth: 0.956 (inactive)
Locus YAL021C, strain ccr4, stronger effect = lower value
  normalized growth: 0.968 (inactive) and 0.933 (inactive)
Locus YAL026C, strain drs2, stronger effect = lower value
  normalized growth: 0.911 (inactive) and 0.786 (active)
Locus YAL030W, strain snc1, stronger effect = lower value
  normalized growth: 0.943 (inactive) and 0.913 (active)
Locus YBL061C, strain skt5, stronger effect = lower value
  normalized growth: 0.904 (active)
Locus YBR009C, strain hhf1, stronger effect = lower value
  normalized growth: 0.915 (inactive) and 0.773 (active)
Locus YBR021W, strain FUR4, stronger effect = lower value
  normalized growth: 1.01 (inactive)
Locus YBR023C, strain chs3, stronger effect = lower value
  normalized growth: 1.01 (inactive) and 0.851 (active)
Locus YBR171W, strain sec66, stronger effect = lower value
  normalized growth: 0.953 (inactive) and 0.858 (active)
Locus YBR229C, strain ROT2, stronger effect = lower value
  normalized growth: 0.993 (inactive)
Locus YBR231C, strain swc5, stronger effect = lower value
  normalized growth: 0.938 (inactive) and 0.875 (active)
Locus YBR279W, strain paf1, stronger effect = lower value
  normalized growth: 0.947 (inactive) and 0.922 (active)
Locus YCL011C, strain gbp2, stronger effect = lower value
  normalized growth: 0.937 (inactive) and 0.86 (active)
Locus YCL016C, strain dcc1, stronger effect = lower value
  normalized growth: 1.07 (inactive) and 0.875 (active)
Locus YCL029C, strain bik1, stronger effect = lower value
  normalized growth: 0.911 (inactive)
Locus YCL061C, strain MRC1, stronger effect = lower value
  normalized growth: 0.951 (inactive) and 0.802 (active)
Locus YCL069W, strain vba3, stronger effect = lower value
  normalized growth: 0.978 (inactive) and 0.896 (active)
Locus YCR088W, strain abp1, stronger effect = lower value
  normalized growth: 0.957 (inactive) and 0.923 (inactive)
Locus YDL005C, strain med2, stronger effect = lower value
  normalized growth: 0.961 (inactive) and 0.958 (inactive)
Locus YDL035C, strain GPR1, stronger effect = lower value
  normalized growth: 0.919 (inactive)
Locus YDL040C, strain nat1, stronger effect = lower value
  normalized growth: 1.02 (inactive) and 0.916 (active)
Locus YDL074C, strain BRE1, stronger effect = lower value
  normalized growth: 0.87 (inactive)
Locus YDL101C, strain DUN1, stronger effect = lower value
  normalized growth: 0.987 (inactive)
Locus YDL134C, strain PPH21, stronger effect = lower value
  normalized growth: 0.954 (inactive)
Locus YDL185W, strain tfp1, stronger effect = lower value
  normalized growth: 0.946 (inactive)
Locus YDL192W, strain arf1, stronger effect = lower value
  normalized growth: 0.919 (inactive)
Locus YDR001C, strain nth1, stronger effect = lower value
  normalized growth: 0.96 (inactive) and 0.917 (active)
Locus YDR069C, strain doa4, stronger effect = lower value
  normalized growth: 0.926 (inactive) and 0.919 (inactive)
Locus YDR101C, strain arx1, stronger effect = lower value
  normalized growth: 0.921 (inactive)
Locus YDR137W, strain rgp1, stronger effect = lower value
  normalized growth: 0.675 (active) and 0.533 (active)
Locus YDR150W, strain NUM1, stronger effect = lower value
  normalized growth: 0.973 (inactive)
Locus YDR159W, strain sac3, stronger effect = lower value
  normalized growth: 0.853 (active) and 0.785 (active)
Locus YDR162C, strain NBP2, stronger effect = lower value
  normalized growth: 0.92 (inactive)
Locus YDR195W, strain ref2
  normalized growth: 0.986 (inactive) and 1.15 [resistant] (active)
Locus YDR297W, strain sur2, stronger effect = lower value
  normalized growth: 0.946 (inactive) and 0.907 (active)
Locus YDR318W, strain mcm21, stronger effect = lower value
  normalized growth: 0.902 (active)
Locus YDR334W, strain swr1, stronger effect = lower value
  normalized growth: 0.954 (inactive) and 0.887 (active)
Locus YDR335W, strain msn5, stronger effect = lower value
  normalized growth: 0.957 (inactive) and 0.88 (active)
Locus YDR388W, stronger effect = lower value
  normalized growth: 0.914 (active)
Locus YDR392W, strain spt3, stronger effect = lower value
  normalized growth: 0.595 (active) and 0.401 (active)
Locus YDR502C, strain sam2, stronger effect = lower value
  normalized growth: 0.922 (inactive)
Locus YEL003W, strain gim4, stronger effect = lower value
  normalized growth: 0.952 (inactive) and 0.809 (active)
Locus YEL037C, strain rad23, stronger effect = lower value
  normalized growth: 0.941 (inactive) and 0.911 (active)
Locus YEL061C, strain CIN8 (second series), stronger effect = lower value
  normalized growth: 0.961 (inactive) and 0.888 (active)
Locus YEL061C, strain CIN8, stronger effect = lower value
  normalized growth: 0.967 (inactive)
Locus YER015W, strain faa2, stronger effect = lower value
  normalized growth: 0.936 (inactive) and 0.867 (active)
Locus YER016W, strain bim1, stronger effect = lower value
  normalized growth: 1.07 (inactive) and 0.92 (active)
Locus YER110C, stronger effect = lower value
  normalized growth: 0.945 (inactive)
Locus YER111C, strain swi4, stronger effect = lower value
  normalized growth: 0.97 (inactive) and 0.951 (inactive)
Locus YER155C, strain BEM2 (second series), stronger effect = lower value
  normalized growth: 0.686 (active) and 0.499 (active)
Locus YER155C, strain BEM2, stronger effect = lower value
  normalized growth: 0.969 (inactive)
Locus YER167W, strain BCK2, stronger effect = lower value
  normalized growth: 0.928 (inactive)
Locus YFR010W, strain ubp6, stronger effect = lower value
  normalized growth: 0.931 (inactive) and 0.919 (inactive)
Locus YGL078C, strain dbp3, stronger effect = lower value
  normalized growth: 0.957 (inactive)
Locus YGL086W, strain mad1, stronger effect = lower value
  normalized growth: 0.853 (active)
Locus YGL167C, strain pmr1, stronger effect = lower value
  normalized growth: 0.924 (inactive) and 0.87 (active)
Locus YGL173C, strain kem1, stronger effect = lower value
  normalized growth: 0.858 (active) and 0.891 (active)
Locus YGL227W, strain vid30, stronger effect = lower value
  normalized growth: 0.952 (inactive) and 0.909 (active)
Locus YGL240W, strain doc1, stronger effect = lower value
  normalized growth: 0.797 (active) and 0.631 (active)
Locus YGL248W, strain PDE1, stronger effect = lower value
  normalized growth: 0.949 (inactive)
Locus YGL253W, strain hxk2, stronger effect = lower value
  normalized growth: 0.941 (inactive) and 0.855 (active)
Locus YGR078C, strain PAC10, stronger effect = lower value
  normalized growth: 0.858 (inactive)
Locus YGR135W, strain pre9, stronger effect = lower value
  normalized growth: 0.879 (active)
Locus YGR229C, strain SMI1, stronger effect = lower value
  normalized growth: 0.802 (active)
Locus YGR252W, strain gcn5, stronger effect = lower value
  normalized growth: 0.762 (active)
Locus YHR013C, strain ard1, stronger effect = lower value
  normalized growth: 1.06 (inactive) and 1.1 (inactive)
Locus YHR027C, strain rpn1, stronger effect = lower value
  normalized growth: 0.95 (inactive) and 0.901 (active)
Locus YHR030C, strain SLT2, stronger effect = lower value
  normalized growth: 0.967 (inactive) and 0.884 (inactive)
Locus YHR079C, strain IRE1 (second series), stronger effect = lower value
  normalized growth: 0.92 (active)
Locus YHR079C, strain IRE1, stronger effect = lower value
  normalized growth: 0.862 (inactive)
Locus YHR094C, strain hxt1, stronger effect = lower value
  normalized growth: 0.964 (inactive)
Locus YHR129C, strain ARP1, stronger effect = lower value
  normalized growth: 0.992 (inactive)
Locus YHR142W, strain chs7, stronger effect = lower value
  normalized growth: 0.889 (inactive) and 0.702 (active)
Locus YHR200W, strain rpn10, stronger effect = lower value
  normalized growth: 0.91 (active)
Locus YIL066C, strain RNR3, stronger effect = lower value
  normalized growth: 0.959 (inactive)
Locus YIL073C, strain SPO22, stronger effect = lower value
  normalized growth: 0.854 (inactive)
Locus YIL125W, strain kgd1, stronger effect = lower value
  normalized growth: 0.955 (inactive)
Locus YIR030C, strain dcg1, stronger effect = lower value
  normalized growth: 0.944 (inactive)
Locus YJL092W, strain hpr5, stronger effect = lower value
  normalized growth: 0.954 (inactive) and 0.91 (active)
Locus YJL095W, strain BCK1 (second series), stronger effect = lower value
  normalized growth: 0.942 (inactive) and 0.879 (active)
Locus YJL095W, strain BCK1, stronger effect = lower value
  normalized growth: 0.825 (inactive) and 0.889 (inactive)
Locus YJL115W, strain asf1, stronger effect = lower value
  normalized growth: 0.954 (inactive) and 0.904 (active)
Locus YJL129C, strain trk1, stronger effect = lower value
  normalized growth: 0.816 (active) and 0.603 (active)
Locus YJL134W, strain LCB3, stronger effect = lower value
  normalized growth: 0.991 (inactive)
Locus YJL154C, strain vps35, stronger effect = lower value
  normalized growth: 0.97 (inactive) and 0.918 (active)
Locus YJL164C, strain tpk1, stronger effect = lower value
  normalized growth: 0.909 (active) and 0.811 (active)
Locus YJL166W, strain qcr8, stronger effect = lower value
  normalized growth: 0.891 (active) and 0.741 (active)
Locus YJL168C, strain set2, stronger effect = lower value
  normalized growth: 0.948 (inactive)
Locus YJL187C, strain SWE1 (second series), stronger effect = lower value
  normalized growth: 0.939 (inactive)
Locus YJL187C, strain SWE1, stronger effect = lower value
  normalized growth: 0.952 (inactive) and 0.902 (active)
Locus YJR043C, strain POL32, stronger effect = lower value
  normalized growth: 0.899 (inactive)
Locus YJR066W, strain TOR1, stronger effect = lower value
  normalized growth: 0.883 (inactive)
